RORgamma inh = inhibitors of mouse ROR gamma transcriptional activity; 5.4% of 310,000 active; P51450; Potency, µM (series often up to 53.6 µM), usual class: inhibitors; Drosophila S2 Gal4-RORgamma UAS-luciferase reporter, 20 h; further: nearly all actives have a fitted effect of over 60% in size
Target sequence (P51450 whole entry, looked up, the tested form may be a part): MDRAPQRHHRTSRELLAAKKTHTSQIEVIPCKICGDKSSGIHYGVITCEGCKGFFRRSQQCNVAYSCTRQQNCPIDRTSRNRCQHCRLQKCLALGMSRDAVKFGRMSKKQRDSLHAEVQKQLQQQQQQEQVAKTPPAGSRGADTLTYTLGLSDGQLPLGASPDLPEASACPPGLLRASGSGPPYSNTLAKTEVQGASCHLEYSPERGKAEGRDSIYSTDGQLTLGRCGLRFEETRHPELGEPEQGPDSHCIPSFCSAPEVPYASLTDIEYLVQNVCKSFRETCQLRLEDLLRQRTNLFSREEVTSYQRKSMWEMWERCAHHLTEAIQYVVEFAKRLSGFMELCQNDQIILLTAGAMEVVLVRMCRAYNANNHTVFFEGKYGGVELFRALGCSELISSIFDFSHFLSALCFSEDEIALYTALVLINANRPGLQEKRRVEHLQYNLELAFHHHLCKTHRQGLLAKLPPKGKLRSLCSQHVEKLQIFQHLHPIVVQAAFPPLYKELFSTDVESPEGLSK
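In this cell-based reporter format, copper sulfate (700 uM final) drives Gal4–ROR gamma fusion expression from a metallothionein promoter in Drosophila Schneider cells; compounds preincubated 1 hr, reporter read after 20 hr at ambient temperature.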
IL-1B inflam inh = inflammasome signaling inhibition, IL-1 beta readout | THP-1 LPS/ATP IL-1B secretion, AlphaLISA, 16 h; stronger effect = lower value | activity change, % at 57.5 µM | 4.7% of 360,000 active | AID 743279; in the data active means activity change below about -50%; inconclusive means mostly about -30% to -49%
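THP-1 cells pretreated 1 hr with compounds (up to 57.5 uM final), then stimulated with LPS (250 ng/mL final) plus ATP (1.25 mM final); secreted IL-1B measured by AlphaLISA after 16 hr, decreased signal indicating inhibition.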
VP16 counter = counter-screen for ROR gamma inhibitors: Gal4-VP16 reporter; Potency, µM (titrated, usually from 53.6 µM), most hits filed as inhibitors; AID 2546; Drosophila S2 Gal4-VP16 UAS-luciferase, luminescence, 20 h; 3.5% of 310,000 active;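 further: Gal4-VP16 expression switched on by copper sulfate through the metallothionein promoter; nearly all actives have a fitted effect of over 50% in size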
TDP1 cell CPT = growth inhibition of DT40 Tdp1-/-;hTDP1 cells with camptothecin (screen for TDP1 inhibitors) | 12% of 420,000 active | Potency, µM (highest dose often 46.2 µM), hits mostly inhibitors | chicken DT40 Tdp1-/-;hTDP1 cells + 20 nM CPT, ATP luminescence, 48 h; further: nearly all actives have a fitted effect of over 55% in size
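Cell growth measured by CellTiter-Glo luminescence after a minimum 48 h, 37 C compound exposure with 20 nM CPT in Tdp1-knockout DT40 cells stably expressing hTDP1, seeded 400/well; qHTS titration format.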
TDP1 cell noCPT = qHTS for Inhibitors of human tyrosyl-DNA phosphodiesterase 1 (TDP1): qHTS in cells in absence of CPT | DT40 Tdp1-/- hTDP1 cells, no CPT, ATP luminescence, 48 h | Potency, µM (doses to about 46.2 µM), most hits filed as inhibitors | AID 686978, 2013 | 15% of 420,000 active; further: nearly all actives have a fitted effect of over 55% in size
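Growth kinetics read by CellTiter-Glo luminescence after ≥48 hr at 37 °C. Cells: DT40 Tdp1-/- stably carrying human TDP1, 400 per well, compound exposure in the absence of CPT (DMSO vehicle).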
ELG1 DNA repair = blocks ELG1-dependent DNA repair in HEK293T cells. HEK293T ELG1-luciferase reporter, luminescence, 16 h; DNA damage induced by 5-fluorouridine. Potency, µM (series often up to 46.1 µM), usual class: inhibitors. 2.3% of 330,000 active. AID 504467; further: nearly all actives have a fitted effect of over 55% in size
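Quantitative HTS, concentration-response format. 2,000 cells/well co-treated with 5-fluorouridine and compound, 16 hr in 5% CO2 at 37 °C; ONE-Glo luminescence read after 30 min.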
Of the large screens only hits and unclear results are named; the others gave an inactive call. The list is not random: actives were taken first. Their share in the collection is about 21%. Unless noted, the call rests on the fitted dose curve; in most records, active means well fitted curve in the direction sought with a large enough effect; inconclusive means small, poorly fitted or top-dose-only effect, or another doubt; inactive means no such curve, though single readings can be large; an effect the other way counts as inactive or inconclusive.

COc1ccc(C(=O)Nc2ccc(N3CCN(Cc4ccccc4)CC3)cc2)cc1	none
CC(C)N(Cc1ccccc1)S(=O)(=O)c1ccc(F)cc1	VP16 counter inconclusive, TDP1 cell CPT inconclusive, TDP1 cell noCPT 9.2µM
Cc1c(C)c2c(c(C)c1O)CC[C@@](C)(C(=O)O)O2	none (no result: IL-1B inflam inh, TDP1 cell CPT, TDP1 cell noCPT, ELG1 DNA repair)
CCCCCCCNC(=O)C1(CC2CC(c3ccc(Cl)cc3)=NO2)CCN(C(=O)c2ccccc2)CC1 (stereo not given)	IL-1B inflam inh inconclusive, TDP1 cell CPT inconclusive, TDP1 cell noCPT inconclusive, ELG1 DNA repair inconclusive
Cc1onc(-c2ccccc2Cl)c1C(=O)c1ccccc1	TDP1 cell noCPT inconclusive, ELG1 DNA repair inconclusive (no result: IL-1B inflam inh)
CCC(C)NS(=O)(=O)c1ccc(S(=O)(=O)N(CCc2ccc(OC)c(OC)c2)Cc2cccs2)cc1 (stereo not given)	VP16 counter inconclusive, TDP1 cell CPT 10.3µM, TDP1 cell noCPT 7.31µM, ELG1 DNA repair inconclusive
CCOC(=O)CSc1nc(-c2ccc(OC)cc2)ns1	RORgamma inh 10µM, TDP1 cell noCPT inconclusive, ELG1 DNA repair inconclusive
Cn1cnc([N+](=O)[O-])c1S(=O)(=O)c1ccc(Cl)cc1	RORgamma inh 3.5µM, IL-1B inflam inh -138, VP16 counter 5µM, TDP1 cell CPT 1.2µM, TDP1 cell noCPT 2.9µM, ELG1 DNA repair inconclusive
COc1ccc(NC(=O)C2CCC(C(C)(C)C)CC2)cc1S(=O)(=O)N1CCOCC1 (stereo not given)	TDP1 cell CPT 21µM, TDP1 cell noCPT inconclusive (no result: RORgamma inh, VP16 counter)
CCOc1ccc(NC(=O)COc2ccc(C(=O)NC(C)c3ccc(S(N)(=O)=O)cc3)cc2OC)cc1 (stereo not given)	TDP1 cell noCPT inconclusive (no result: RORgamma inh, VP16 counter)
CC(=O)N1CCC2(CCCN(c3ccccc3)C2)CC1	none (no result: IL-1B inflam inh, ELG1 DNA repair)
Cc1c(Cl)cccc1NC(=S)NC1CC1	RORgamma inh 10µM, VP16 counter inconclusive
COc1ccccc1N1CCN(C(=O)C2CCN(S(=O)(=O)c3cn(C)cn3)CC2)CC1	none (no result: RORgamma inh, IL-1B inflam inh, VP16 counter, ELG1 DNA repair)
O=C(CN1CCN(c2ccccn2)CC1)Nc1ccc2ccccc2c1	ELG1 DNA repair inconclusive
COc1cc(Cl)c(C)cc1N1C(=O)CN(Cc2ccccc2)C1=S	TDP1 cell noCPT inconclusive
CCN1CCOC(CC(=O)Nc2ccc([N+](=O)[O-])cc2)C1=O (stereo not given)	TDP1 cell CPT 15µM, TDP1 cell noCPT inconclusive
O=C(Oc1cc(=O)oc2c1c(=O)n1c3c(cccc23)CC1)c1ccc(F)cc1	TDP1 cell noCPT 23µM (no result: IL-1B inflam inh)
Cn1c(=O)cc(NCCc2ccccc2)[nH]c1=O	TDP1 cell CPT 7.3µM, TDP1 cell noCPT 10µM
O=[N+]([O-])c1ccc(Sc2cccc3cccnc23)c([N+](=O)[O-])c1	RORgamma inh 7.1µM, VP16 counter 7.1µM, TDP1 cell CPT 4.6µM, TDP1 cell noCPT 4.6µM, ELG1 DNA repair inconclusive
COc1ccccc1C(=O)NCC(=O)N1CCN(C/C=C/c2ccccc2)CC1	TDP1 cell CPT inconclusive, TDP1 cell noCPT inconclusive (no result: RORgamma inh, VP16 counter)
CC(=O)Nc1ccc(C2=CC(=O)C[C@H](c3ccc(Cl)cc3)C2)cc1	IL-1B inflam inh inconclusive, TDP1 cell CPT 18µM, TDP1 cell noCPT 16µM, ELG1 DNA repair inconclusive (no result: RORgamma inh, VP16 counter)
O=C(Nc1ncc(S(=O)(=O)c2ccc([N+](=O)[O-])cc2)s1)c1cccc2ccccc12	RORgamma inh inconclusive, TDP1 cell CPT 15µM, TDP1 cell noCPT 21µM
COc1ccc(N2CCC(CNC(=S)Nc3cc(C)ccc3C)C2)cc1 (stereo not given)	RORgamma inh 1.8µM, VP16 counter 10µM, TDP1 cell CPT 16µM, TDP1 cell noCPT 16µM, ELG1 DNA repair inconclusive
Cc1ccc(S(=O)(=O)CCC(=O)OCC(=O)Nc2cccc(S(=O)(=O)N3CCCCC3)c2)cc1	TDP1 cell noCPT inconclusive (no result: RORgamma inh, VP16 counter, ELG1 DNA repair)
O=C(N/N=C\c1ccc(Sc2ccccn2)o1)c1cccc(Br)c1	RORgamma inh 8.9µM, IL-1B inflam inh inconclusive, VP16 counter inconclusive
Cc1ccc(S(=O)(=O)N(CC(=O)NCCSc2ccccn2)c2ccc(C)c(C)c2)cc1	RORgamma inh inconclusive, IL-1B inflam inh -53, TDP1 cell CPT inconclusive, TDP1 cell noCPT inconclusive, ELG1 DNA repair inconclusive
C=C1CCN([C@H](C(=O)OCc2cccc(C)c2)C(C)C)S(=O)(=O)c2ccccc21	TDP1 cell CPT inconclusive, TDP1 cell noCPT 15µM
CCCCOc1ccc(C(=O)Nc2cc(-c3cn4cccnc4n3)ccc2OC)cc1	none (no result: RORgamma inh, IL-1B inflam inh, VP16 counter, ELG1 DNA repair)
Cc1onc(-c2c(F)cccc2Cl)c1C(=O)Oc1ccccc1	TDP1 cell CPT inconclusive, TDP1 cell noCPT 13µM (no result: RORgamma inh, VP16 counter, ELG1 DNA repair)
Cc1cccc(CCNC(=O)c2sc3nc4n(c(=O)c3c2C)CCCC4)c1	TDP1 cell CPT 18µM, TDP1 cell noCPT inconclusive (no result: RORgamma inh, IL-1B inflam inh, VP16 counter, ELG1 DNA repair)
CC(C)N1CCC(N2CCN(Cc3ccc(-c4ccc(Cl)cc4)o3)CC2CCO)CC1 (stereo not given)	IL-1B inflam inh -69, TDP1 cell CPT inconclusive, TDP1 cell noCPT 18µM, ELG1 DNA repair inconclusive
Fc1ccccc1N1CCN(c2ncnc3nc[nH]c23)CC1	none
Cn1c(SCC(=O)Nc2cccc(F)c2)nc2c(c1=O)SCC2	TDP1 cell CPT 15µM, TDP1 cell noCPT 18µM, ELG1 DNA repair inconclusive
COc1ccc(NC(=O)C2Cc3c(-c4ccc5c(c4)OCO5)ccnc3O2)cc1 (stereo not given)	TDP1 cell CPT 5.17µM, TDP1 cell noCPT 8.2µM (no result: RORgamma inh, VP16 counter, ELG1 DNA repair)
COc1cccc(N2CCN(C(=O)c3ccc(Cl)c(NC4=NC5CS(=O)(=O)CC5S4)c3)CC2)c1 (stereo not given)	none
O=C(NC(=S)Nc1ccc2nc[nH]c2c1)c1ccccc1	VP16 counter inconclusive, ELG1 DNA repair inconclusive
CCN(c1ccccc1)S(=O)(=O)c1cc(C(=O)Nc2ccc(Br)cc2)ccc1F	IL-1B inflam inh inconclusive, VP16 counter 13µM, TDP1 cell CPT 21µM, TDP1 cell noCPT 21µM, ELG1 DNA repair inconclusive
O=C(CCN1C(=O)c2ccccc2C1=O)N1CCN(c2ccccc2)CC1	none
CCOC(=O)/C=C1/SCC(=O)N1CC(=O)NC12CC3CC(CC(C3)C1)C2	TDP1 cell CPT inconclusive, TDP1 cell noCPT 20.6µM (no result: RORgamma inh, VP16 counter, ELG1 DNA repair)
CCCN(C(=O)COC(=O)C12CCC(=O)N1c1ccccc1S2)c1c(N)n(Cc2ccccc2)c(=O)[nH]c1=O (stereo not given)	none
Cc1nc(C)c(C(=O)N/N=C/c2c[nH]c3ccccc23)s1	TDP1 cell CPT inconclusive, TDP1 cell noCPT inconclusive, ELG1 DNA repair inconclusive

Screening results from PubChem BioAssay.
